Results on 55 compounds are retold here after PubChem BioAssay AID463173 (ICCB-Longwood Screening Facility, Harvard Medical School, 2010).

Each structure is given as a SMILES string. The campaign covered roughly 52,000 compounds. About 4,300 (8.3%) were called active. Many of the other results were omitted from the sample, so actives are more common in it than they were. Unmarked numbers belong to inactive results. Rule as the data show it: active = survival mostly below about 52% (no sharp cut-off); inactive = mostly above about 56%.

This experiment relates to DeltatarO mutant. Nature of the experiment: growth inhibition of S. aureus wild type versus tarO mutant, primary screen, teichoic acid synthesis inhibitors, RN4220, OD600 (AID 463173). The following applies: OD600, 18 h, active compounds read low, screened at 18.75 µg/mL (by protocol).
Take `COC(=O)C1=C(c2ccccc2)c2ccccc2S(=O)(=O)N1CC(=O)Nc1ccc(F)c(F)c1`: the survival was 40%.

As for `COc1ccc(N2CCN(C(=O)COCc3cc(-c4ccc5c(c4)OCO5)on3)CC2)cc1`, the survival was 92%.

On to `O=C(NCc1ccco1)C(c1cccs1)N(C(=O)C1COc2ccccc2O1)c1cccc(O)c1` (stereo not given), for which the survival was 63%.

With `CCOc1ccc2nc(NC(=O)c3nc(SCc4ccc(C)cc4)ncc3Cl)sc2c1`, the survival was 54%.

For the compound `Cc1ccc(NC(=O)c2ccc(=O)n(CC(=O)Nc3cccc(C)c3)n2)cc1`, the survival is 72%.

`Cc1cc(Nc2ccc(C)c(Cl)c2)n2nc(-c3ccccc3)nc2n1`: the survival is 57%.

As to `Cc1ccc(NC(=O)CCN2C(=O)c3ccccc3Sc3ncccc32)cc1`, the survival was 66%.

On to `Cc1ccccc1-c1nc(CNC(=O)NC2CCCCC2)c(C)o1`, for which the survival is 67%.

As for `COc1ccc(-c2nc(CSCC(=O)N3CCN(c4ccc(F)cc4)CC3)c(C)o2)cc1`, the survival is 57%.

As for `COc1ccc2cc3cc(C(=O)Nc4ccccc4C)oc3nc2c1`, the survival was 116%.

Consider `O=C(Nc1ccc(S(=O)(=O)N2CCCCC2c2cccnc2)cc1)c1ccc(Br)cc1` (stereo not given), for which the survival is 92%.

For `COCCCNC(=O)c1ccc(Cn2c(=O)c3ccccc3n(Cc3c(C)cc(C)cc3C)c2=O)cc1`, the survival was 107%.

On to `Cc1cc(C)n(-c2nc(C)c(C)c(=O)n2CC(=O)Nc2cccc([N+](=O)[O-])c2)n1`, for which the survival was 52% (active).

For `CCc1ccc(OC(=O)c2sc3ncn(Cc4cccc(F)c4)c(=O)c3c2C)cc1`, the survival was 115%.

Regarding `Cc1nc(-c2ccc(F)cc2)sc1CCNC(=O)c1ccccc1C(F)(F)F`, the survival was 97%.

Take `Cc1cccc(N(CC(=O)NCCSc2ccc(Cl)cc2)S(C)(=O)=O)c1C`: the survival is 38% (active).

Take `CS(=O)(=O)c1ncc(N(Cc2ccco2)Cc2cccs2)c(C(=O)Nc2ccccc2F)n1`: the survival was 41% (active).

In the case of `COc1ccc(CCNC(=O)c2ccc(-n3c(C)cc4c3CCC(C)C4)cc2)cc1OC` (stereo not given), the survival is 52% (active).

`COc1ccc(C(CN)c2c[nH]c3ccccc23)cc1` (stereo not given): the survival was 107%.

For `Cc1cc(C)c2nc(N(Cc3cccnc3)C(=O)CCOc3ccccc3)sc2c1`, the survival is 84%.

As to `CCOc1ccc(-c2cc(C(=O)NCCc3ccc(OC)c(OC)c3)[nH]n2)cc1`, the survival is 77%.

For `O=C(CSc1nc(-c2cccc(F)c2)[nH]c1-c1ccccc1)Nc1ccc2c(c1)OCO2`, the survival is 32% (active).

For `CC1CCN(c2nc3ccc(C(=O)NCc4ccc(Cl)cc4)cc3s2)CC1`, the survival is 128%.

Turning to `CCOc1cc(CNc2ccc(C(=O)O)cc2)ccc1OCc1ccccc1`, the survival was 47% (active).

Turning to `CC(C)c1ccc(NC(=O)c2ccc(F)c(S(=O)(=O)N3CCc4ccccc43)c2)cc1`, the survival was 83%.

Consider `CSc1nc(C)cc(Nc2cccc(C(=O)O)c2)n1`, for which the survival is 63%.

Turning to `O=C(Nc1ccc(C(F)(F)F)cc1)C1CCC(CNS(=O)(=O)c2cccc3nsnc23)CC1` (stereo not given), the survival was 49%.

Regarding `O=C(Nc1ccc(S(=O)(=O)N(Cc2ccccc2)c2ccccc2)cc1)c1ccccc1F`, the survival is 58%.

Turning to `CCN(CCCNC(=O)CSc1cc(=O)n(CC)c2ccccc12)c1cccc(C)c1`, the survival is 38% (active).

For the compound `CC(=O)c1c(C)oc2c1cc(NS(=O)(=O)c1ccc(Cl)c(C)c1)c1ccccc12`, the survival is 70%.

Turning to `CN(C1CCCCC1)C(c1ccc(F)cc1)c1nnnn1C1CCCCC1` (stereo not given), the survival was 83%.

For `COc1ccc(CCN(Cc2nc3ccccc3c(=O)[nH]2)C(=O)C(C)C)cc1`, the survival is 101%.

Turning to `COc1ccccc1/C=C/c1nc(C#N)c(N2CCN(C)CC2)o1`, the survival was 92%.

Turning to `COc1ccc(NC(=O)C(C)n2nc(-c3ccc(C)c(C)c3)ccc2=O)cc1OC` (stereo not given), the survival was 69%.

With `Cc1cc(/C=C(\C#N)C(=O)Nc2ccccc2)c(C)n1-c1ccc(F)cc1`, the survival was 59%.

Turning to `CS(=O)(=O)N(CC(=O)Nc1cccnc1)c1ccc(Cl)cc1`, the survival was 91%.

Consider `CC(C)c1nc2ccc(C(=O)NCCCN3CCN(c4ccccc4)CC3)cc2o1`, for which the survival is 120%.

Turning to `O=C(Nc1nc2c(F)cc(F)cc2s1)c1ccc(S(=O)(=O)N2CCc3ccccc32)cc1`, the survival was 115%.

For `COc1cc(OC)cc(C(=O)N2CCN(C(=O)COc3ccccc3)CC2)c1`, the survival was 54% (active).

With `Cc1ccc(CN2C(=O)C3(SCC(=O)N3c3ccc(C)c(C)c3)c3ccccc32)cc1` (stereo not given), the survival is 99%.

For the compound `CNc1nc(OCC#N)nc(N2CCCCC2)n1`, the survival is 110%.

Regarding `CCC(=O)NCc1nc2ccccc2n1Cc1ccccc1`, the survival was 122%.

`COC(=O)c1ccc(CSc2nc3c([nH]c4ccccc43)c(=O)n2-c2ccc(Cl)cc2)o1`: the survival is 112%.

Consider `Cc1cc(=O)n(Cc2ccc(F)cc2Cl)c2c1c(C)nn2-c1ccccc1`, for which the survival is 96%.

For the compound `O=C(NCc1ccc(F)cc1)c1ccc2oc(=O)n(Cc3ccccc3)c2c1`, the survival was -2% (active).

Take `NS(=O)(=O)c1ccc(NC(=O)c2csnn2)cc1`: the survival was 80%.

For `CCOc1ccccc1CNC(=O)c1cccc(NC(=O)c2nsc3ccccc23)c1`, the survival is 88%.

`O=S(=O)(Nc1cccc(-c2ccc(N3CCCC3)nn2)c1)c1ccc(F)c(C(F)(F)F)c1`: the survival was 71%.

Take `CC(C)CCNC(=O)c1cc(-c2ccc(Br)s2)nc2ccccc12`: the survival is 81%.

As for `Cc1cccc(N2CCN(S(=O)(=O)c3cn(C)c(C)n3)CC2)c1C`, the survival was 0% (active).

Take `COc1cc(C(=O)OCc2cc(=O)n3ccsc3n2)cc(OC)c1OC`: the survival was -2% (active).

Turning to `CN1C(=O)c2cccc3c(S(=O)(=O)Nc4cccc(C(=O)O)c4)ccc1c23`, the survival is 74%.

For `CCOC(=O)c1c(C)[nH]c(CCC(=O)NCc2cc(Br)ccc2OC)c1C`, the survival was 115%.

In the case of `Cc1cccc(-c2nc3c(cnn3-c3ccccc3)c(=O)n2-c2ccc(Br)cc2)c1`, the survival is 139%.

As for `COc1ccc(Cn2c(CCC(=O)NCc3cccc(Cl)c3)nc3cccnc32)cc1`, the survival was 129%.
